Laboratory results: PubChem BioAssay
Active and inactive are the calls of the source.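 How the source made its calls, unless noted: active means visually confirmed hit in the image check and inhibition above 20%; inconclusive means visually confirmed hit but inhibition not above 20%; inactive means no visual hit in the image check.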

Key:
[1] = inhibitors of TNFa-induced NFkB p65 translocation, primary screen, imaging, HUVEC, MLSMR starter and 10KST1 sets (AID 438;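 active means inhibition above 20% together with a positive visual image hit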;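 further: compound added about 3h40 before a 20 min TNFalpha stimulation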;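 on inhibition: signal is the nuclear over cytoplasmic p65 intensity ratio per well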); details: HUVEC TNFa-induced p65 nuclear translocation; cell count: measured here: nuclei count (cytotoxicity indicator), at 2.08 µM; inhibition: at 2 µM, stronger effect = higher value, 0% TNFa-plus-vehicle, 100% no-TNFa wells
[2] = reduction of polyQ htt aggregates in cells – imaging, exon1htt(103Q)mCFP cells, high-content imaging, primary screen (AID 483;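 active means visual image review flags a hit and inhibition of aggregation exceeds 20%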;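 further: compound exposure lasted 3 days before fixation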;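 on nuclei count: percent of the per-plate median nuclei count of sample wells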); details: exon1htt(103Q)mCFP cell line, aggregate imaging, at 2 µM; inhibition of aggregation: stronger effect = higher value; nuclei count: measured here: cell count, toxicity
[3] = endothelial E-selectin expression blockers – imaging, HUVEC, immunofluorescence, MLSMR starter and 10KST1 sets, primary screen (AID 487); details: HUVEC TNFalpha-induced E-selectin immunofluorescence imaging, at 2 µM; inhibition: stronger effect = higher value; nuclei count: measured here: cell number, toxicity;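 on inhibition: signal is fraction of cell area covered by stained E-selectin grains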;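 on nuclei count: 100% = median nuclei count of all wells on the same plate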
[4] = target: Voltage-gated potassium channel subunit beta-2 (Rattus norvegicus) (UniProt P62483); assay: inhibitors of rat Kvbeta2 reductase activity – biochemical, NADPH fluorescence, primary screen (AID 622;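 active means fluorescence slope higher than the sample average by over 3 SD, cut at about -0.22 in these data, passing the limit was not always enough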;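 further: slope of raw intensity against log time taken from 70 to 1610 s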); details: recombinant KvBeta, 4-cyanobenzaldehyde reduction, at 10 µM, stronger effect = higher value
[5] = target: Voltage-gated potassium channel subunit beta-2 (Rattus norvegicus) (UniProt P62483); assay: enhancers of rat Kvbeta2 NADPH turnover – biochemical, NADPH fluorescence, primary screen (AID 623;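 active means NADPH fluorescence slope more negative than the mean of all samples by about 3 SD, 99.7% confidence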;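 further: fluorescence intensity change per second fitted from 20 to 320 s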); details: Recombinant KvBeta, NADPH fluorescence decrease slope, 10 min; at 10 µM; stronger effect = lower value
[6] = target: Alpha-2C adrenergic receptor (Homo sapiens) (UniProt P18825); assay: compounds altering alpha2C-coupled GIRK flux – cell-based, HEK293 alpha2C/GIRK1/2, thallium flux, primary screen (AID 624;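 active means fluorescence slope after compound addition differing from the mean of all screened samples at 99.7% confidence, in either direction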;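 further: slope of fluorescence ratio to pre-addition baseline per second over 15 to 24 s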); details: thallium flux BTC fluorescence, at 10 µM, actives lie on both sides
[7] = blockers of RIG-like receptor reporter activation – cell-based, Sendai virus stimulus, luciferase, 10K MLSCN set, TLR/RLR signaling modifier project, primary screen (AID 602276;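 active means inhibition at or above 50% at 10 µM; inactive means inhibition below 50%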;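 further: firefly luciferase from ISG56 promoter only with Renilla not read in this screen; 0% = Sendai virus plus DMSO and 100% = medium plus DMSO without virus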); details: HEK293 RL24 IRF3 luciferase reporter, at 10 µM, stronger effect = higher value
[8] = TLR3 IRF3 reporter activation blockers – cell-based, poly I:C stimulus, luciferase, 10K MLSCN set, primary screen (AID 602277;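 active means inhibition of the reporter signal at or above 50%; inactive means inhibition below 50%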); details: HEK293-TLR3 RL24 IRF3 luciferase reporter, at 10 µM, stronger effect = higher value

Chain of Voltage-gated potassium channel subunit beta-2 (Rattus norvegicus) (P62483 whole entry, looked up): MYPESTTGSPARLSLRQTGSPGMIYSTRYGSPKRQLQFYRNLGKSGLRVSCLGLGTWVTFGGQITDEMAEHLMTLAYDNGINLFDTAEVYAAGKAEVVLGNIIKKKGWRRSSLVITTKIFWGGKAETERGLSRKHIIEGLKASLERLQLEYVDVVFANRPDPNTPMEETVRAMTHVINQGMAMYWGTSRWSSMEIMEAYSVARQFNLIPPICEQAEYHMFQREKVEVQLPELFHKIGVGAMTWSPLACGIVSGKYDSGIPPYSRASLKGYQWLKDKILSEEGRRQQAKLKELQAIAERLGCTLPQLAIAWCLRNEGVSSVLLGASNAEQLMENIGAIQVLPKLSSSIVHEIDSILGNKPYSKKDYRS
Chain of Alpha-2C adrenergic receptor (Homo sapiens) (P18825 whole entry, looked up): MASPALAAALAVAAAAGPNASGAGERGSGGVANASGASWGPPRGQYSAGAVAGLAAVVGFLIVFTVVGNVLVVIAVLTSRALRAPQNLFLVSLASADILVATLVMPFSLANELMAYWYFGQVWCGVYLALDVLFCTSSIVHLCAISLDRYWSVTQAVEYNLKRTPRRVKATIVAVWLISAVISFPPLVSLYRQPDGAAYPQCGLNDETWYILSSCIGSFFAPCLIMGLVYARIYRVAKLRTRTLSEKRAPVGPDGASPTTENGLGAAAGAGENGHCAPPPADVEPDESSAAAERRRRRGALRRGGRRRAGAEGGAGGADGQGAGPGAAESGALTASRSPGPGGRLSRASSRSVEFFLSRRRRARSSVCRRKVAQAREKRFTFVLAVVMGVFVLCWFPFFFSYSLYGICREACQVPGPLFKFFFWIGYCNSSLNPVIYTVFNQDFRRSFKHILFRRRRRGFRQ

| SMILES | cell count [1] | inhibition [1] | inhibition of aggregation [2] | nuclei count [2] [%] | inhibition [3] | nuclei count [3] [%] | fluorescence slope [4] | NADPH fluorescence slope [5] | slope [6] | inhibition [7] | inhibition [8] |
| --- | --- | --- | --- | --- | --- | --- | --- | --- | --- | --- | --- |
| CC(=O)c1ccc(OCC(O)CN2CCN(Cc3ccc4c(c3)OCO4)CC2)cc1 (configuration not stated) | 522 | 4.5% (inactive) | -3.8% (inactive) | 87.9 | -33.9% (inactive) | 108 | -0.536 (inactive) | -4.2e-05 (inactive) | 0.0062 (inactive) | 11.6% (inactive) | 40.6% (inactive) |
| CCOc1ccccc1C1CC(=O)Nc2cc3c(cc21)OCO3 (configuration not stated) | 266 | 14.4% (inactive) | -18.8% (inactive) | 86.9 | -9.8% (inactive) | 98.7 | -0.38 (inactive) | -4.6e-05 (inactive) | 0.00457 (inactive) | 3.25% (inactive) | 40.2% (inactive) |
| O=C1CCCc2c1nn(-c1ccccc1)[n+]2[O-] | 563 | 7.1% (inactive) | -12.3% (inactive) | 107 | -32.5% (inactive) | 108 | -0.426 (inactive) | -2.2e-05 (inactive) | 0.00571 (inactive) | 2.04% (inactive) | 5.41% (inactive) |
| COc1cc(N=c2ssnc2Cl)cc(OC)c1 | 148 | -7.4% (inactive) | 0.8% (inactive) | 74.7 | 4.2% (inactive) | 82.2 | -0.557 (inactive) | -8.9e-05 (inactive) | 0.0056 (inactive) | -6.83% (inactive) | 8.97% (inactive) |
| CCOc1ccc(OCC)c(NS(=O)(=O)c2ccc3c(c2)n(C)c(=O)c(=O)n3C)c1 | 291 | -2.4% (inactive) | 0.8% (inactive) | 109 | -27.6% (inactive) | 107 | -0.432 (inactive) | -4.6e-05 (inactive) | 0.00533 (inactive) | 10.9% (inactive) | 13% (inactive) |
| O=C(NCCN1CCCCCC1)c1ccc(N2CCCC2=O)cc1 | 561 | -4.7% (inactive) | 23.6% (inactive) | 84.5 | 60.4% (inactive) | 24.3 | -0.406 (inactive) | -4.1e-05 (inactive) | 0.00534 (inactive) | 16.9% (inactive) | 17.9% (inactive) |
| Cc1ccc2occ(CN3CCN(c4ccccc4)CC3)c(=O)c2c1 | 258 | -0.8% (inactive) | 14.3% (inactive) | 81.9 | -17% (inactive) | 93.3 | -0.454 (inactive) | -1.6e-05 (inactive) | 0.00585 (inactive) | 15.8% (inactive) | 18.1% (inactive) |
